Bioassay records as filed in PubChem.
Rows were chosen to be rich in hits. Some 3.4% of all compounds tested hit in one or more screens of this group.
MITF primary – blocks human microphthalmia-associated transcription factor; O75030; AlphaScreen MITF homodimerization, bead proximity signal; inhibition, % at 2.6 µM; actives 0.91% (n = 650,000); in the data active means inhibition above about 50%
TEAD-YAP block – TEAD-YAP interaction inhibition; inhibition, % at 9.12 µM; HEK-TIYL cells, TEAD-Gal4/YAP UAS-luciferase luminescence; actives 1.4% (n = 640,000); in the data active means inhibition above about 32%
GPR151 ag – human GPR151 activation; Q8TDV0; actives 1% (n = 650,000); activation, % at 11.2 µM; PathHunter beta-arrestin GPR151 cells, luminescence; in the data active means activation above about 4.9%
Target sequence (Q8TDV0 whole entry, looked up): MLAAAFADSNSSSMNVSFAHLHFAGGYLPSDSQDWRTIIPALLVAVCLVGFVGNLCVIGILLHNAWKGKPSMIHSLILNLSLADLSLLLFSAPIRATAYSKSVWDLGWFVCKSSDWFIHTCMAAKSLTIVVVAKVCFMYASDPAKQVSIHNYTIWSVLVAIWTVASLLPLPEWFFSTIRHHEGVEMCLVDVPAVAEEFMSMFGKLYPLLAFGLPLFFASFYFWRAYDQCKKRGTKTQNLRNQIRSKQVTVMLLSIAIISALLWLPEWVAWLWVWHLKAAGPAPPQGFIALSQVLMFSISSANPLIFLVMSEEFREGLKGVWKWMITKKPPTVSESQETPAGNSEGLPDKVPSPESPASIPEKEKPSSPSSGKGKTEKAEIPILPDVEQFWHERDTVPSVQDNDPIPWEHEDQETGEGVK
FBW7 activator – activators of human E3 ligase FBW7; normalized activity (activation), % at 26.1 µM; AlphaScreen FBW7–phospho-cyclin E peptide binding, activator screen; actives 0.13% (n = 650,000); in the data active means normalized activity above about 1.9%;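 further: purified mutant Fbw7 with reduced substrate affinity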
GPR151 confirm – human GPR151 activation, confirmation screen. 6,700 tested, under 10 active. activation, % at 11.2 µM. GPR151 PathHunter beta-arrestin cells, luminescence, 90 min; % of EA-reagent control over plate median. shares compounds with GPR151 ag;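 active means mean percent activation across replicates above the confirmation screen cutoff of 4.91%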
GPR119 ag – counter-screen for GPR151 activators: effect on human GPR119; shares compounds with GPR151 ag; GPR119 PathHunter beta-arrestin cells, luminescence, 90 min; 0 = compound-well median, 100 = enzyme-acceptor control; activation, % at 11.2 µM; actives 0.3% (n = 6,700);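 active means mean percent activation in the counterscreen above 29.09%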;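 further: counterscreen on off-target GPR119 to flag nonselective hits from the GPR151 activator screen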
A number is an active result; . = inactive; / = no result shown.

SMILES	MITF primary	TEAD-YAP block	GPR151 ag	FBW7 activator	GPR151 confirm	GPR119 ag
Cc1cccc2sc(NC(=O)/C=C\C(=O)O)nc12	.	.	6.8	.	.	.
CC(C)(C)NC(=O)C(c1ccco1)N(C(=O)c1csnn1)c1ccccc1Cl (stereo unspecified)	.	.	.	.	/	/
Cc1ccc(C(=O)C2=C(O)C(=O)N(CCN3CCOCC3)C2c2ccccn2)o1 (stereo unspecified)	.	.	7.9	.	.	.
COc1cc(C=Nc2ccc(N3CCOCC3)cc2)cc([N+](=O)[O-])c1O	.	.	.	.	/	/
CN(C)CCNc1ccnc2c(-c3cccc(C(F)(F)F)c3)cnn12	.	.	.	.	/	/
COc1ccc(C2=CC(c3ccc(F)cc3)n3ncnc3N2)cc1 (stereo unspecified)	.	.	.	.	/	/
COc1ccc(-n2nc3c(c2NC(=O)CCC2CCCC2)CS(=O)(=O)C3)cc1	.	.	17	.	.	.
CCC(=O)Nc1cc2nc3[nH]c(=O)n(CCc4ccccc4)c(=O)c3nc2cc1C	.	.	.	.	/	/
COC(Cn1c(=S)[nH]c2cc(Cl)ccc2c1=O)OC	.	.	.	.	/	/
CC(=O)c1ccc(N2C(=O)/C(=C3/C(=O)N(C(C)=O)c4ccccc43)SC2=S)cc1	.	.	.	.	/	/
CCC(C)C(=O)Nc1ccc(O)cc1C(=O)O (stereo unspecified)	.	.	.	.	/	/
CC(CCc1ccccc1)NC(=O)c1cnccn1 (stereo unspecified)	.	.	.	.	/	/
OCCOCCNc1ncnc2ccc(I)cc12	.	.	5.4	.	.	.
COc1ccc(N2C(=O)C3C4C=CC(C4=C4CCCCC4)C3C2=O)c(OC)c1 (stereo unspecified)	.	.	.	.	/	/
O=C(Nc1cccc(-c2ccc(N3CCCCCC3)nn2)c1)c1cccs1	.	.	.	.	/	/
CC(C)N(CCNc1cc(Nc2ccc(N3CCOCC3)cc2)nc(N)n1)C(C)C	.	.	.	.	/	/
O=C(O)C1CSC(c2ccc(OCc3ccc(Cl)cc3Cl)cc2)N1 (stereo unspecified)	.	.	.	.	/	/
CCCCNC(=O)/C(=C/c1ccc(OC)cc1)NC(=O)/C=C/c1ccccc1	.	.	.	.	/	/
COc1ccc(/C=C2\N=C(c3ccccc3OC)OC2=O)c(OC)c1	.	.	6.5	.	.	.
COC(=O)c1ccc(CN(c2ccccn2)S(=O)(=O)c2ccccc2)cc1	.	.	7.3	.	.	.
CCN(c1ccccc1)S(=O)(=O)c1nnc(NC(=O)c2ccccc2OC)s1	.	.	5.0	.	.	.
Cc1c(C(=O)N/N=C/c2cccc([N+](=O)[O-])c2)[nH]c2c([N+](=O)[O-])cccc12	.	.	5.2	.	.	.
N#C/C(=C\c1cccc([N+](=O)[O-])c1)C(N)=O	.	.	5.7	.	.	.
CCN(CC)CC(=O)NC(C)c1ccccc1 (stereo unspecified)	.	.	.	.	/	/
COC(=O)c1ccc(Cl)c(NS(=O)(=O)c2ccc(OC)c(Cl)c2)c1	.	.	.	.	/	/
SMILES	MITF primary	TEAD-YAP block	GPR151 ag	FBW7 activator	GPR151 confirm	GPR119 ag
COc1ccccc1C(=O)Oc1coc(CSc2nc(C)cs2)cc1=O	.	.	7.5	.	.	.
CCC(C(=O)NCCCN1CCOCC1)n1ncn2c(cc3occc32)c1=O (stereo unspecified)	.	.	9.9	.	.	.
CCOc1ccc(-n2c(SCC(=O)N3CCCCC3CC)nc3n[nH]c(C)c3c2=N)cc1 (stereo unspecified)	.	.	.	.	/	/
NC(=O)C1(N2CCCCC2)CCN(C(=O)NC2CCCCC2)CC1	.	.	5.4	.	.	.
CC(=NCCCn1cnc2c1c(=O)n(C)c(=O)n2C)N(C)C	.	.	6.4	.	.	.
CCOc1ccccc1N(C)S(=O)(=O)c1ccc2[nH]cc(C(=O)N(CC)CC)c(=O)c2c1	.	.	5.9	.	.	.
CC(C)N(CCNC(=O)c1cccc(Nc2ccnn2C)n1)C(C)C	.	.	6.1	.	.	.
CCOC(=O)N1CCC(N(CCN(C)C)C(=S)Nc2cc(C)cc(C)c2)CC1	.	.	7.7	.	.	.
CCNC(=O)N1CCN(Cc2nc3ccccc3[nH]2)CC1	.	.	.	.	/	/
O=C(NC12CC3CC(CC(C3)C1)C2)C1CCCN(S(=O)(=O)c2cccc(F)c2)C1 (stereo unspecified)	.	.	.	.	/	/
